Assay results: PubChem BioAssay (NCI)
Where “and” joins values, the source holds several entries; their conditions need not be identical. Equal values may be shown once. Compounds without any hit were thinned out: in the full panel of roughly 83,000, 20% have a hit.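 Results are percent growth after 48 hours of single-concentration exposure. 100 means growth as in untreated cells, lower positive values show inhibition; negative values down to -100 show cell death.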 Calls of active or inactive are those of the source. Rule for the calls: active = growth percent below 10; inactive = the rest.

These molecules were tested on MDA-MB-468 breast (assay: NCI-60 one-dose screen, 48 h (100 = growth as untreated, 0 = no growth, -100 = all killed)). Details: 10 µM unless noted.
`CCCCOc1c(N)cc(Cl)cc1C(=O)OCCN(CC)CC` was tested, and the growth was 112% (inactive). In the case of `O=C(/C=C/C12c3ccccc3C(c3ccccc31)C1C(=O)NC(=O)C12)c1ccco1` (stereo not given), the growth is reported as 21.8% (inactive). In the case of `O=c1nc2sc3nc4ccccc4cc3cc-2s1`, the growth is reported as 124% (inactive). With `Cc1cc[c-]cc1.Fc1c[c-]c(-c2ccccn2)c(F)c1.[Pt+2].c1ccc(P(C[PH+](c2ccccc2)c2ccccc2)c2ccccc2)cc1` the growth was -2.46% (active). With `c1ccc2cc(Cn3c[n+](Cc4ccc5ccccc5c4)c4ccccc43)ccc2c1` the growth was -21% (active). With `COc1ccc(NC(=O)c2ccoc2COc2ccccc2)cc1` the growth was 116% (inactive). `N#CC1=C(N)Oc2c(ccc3ccccc23)C1c1cccs1` (stereo not given) was tested, and the growth was 26.5% (inactive). `N#CN1CC[C@H](C(=O)Nc2ncc(-c3ccncc3)s2)C1` was tested, and the growth was -35.7% (active). `COc1cc(Cn2cc3c(c2)-c2onc(CO)c2CC3)cc(OC)c1OC` was tested, and the growth was 81.6% (inactive). For `COc1ccc(-c2nc3ccccn3c2-c2nnc(-c3cc(OC)c(OC)c(OC)c3)o2)cc1`, the growth was 44.3% (inactive). For `O=C(O)c1ccc(-n2cc(CNc3ccc(C(F)(F)F)cc3)c(-c3ccccc3)n2)cc1`, the growth was 102% (inactive). For `Cc1ccc(C(=O)/C(=C/c2ccc([N+](=O)[O-])cc2)S(=O)Cc2ccccc2)cc1` (stereo not given), the growth was -54.1% (active). For `O=C(/C=C\c1cc(Br)ccc1O)/C=C/c1cc(Br)ccc1O`, the growth was -65% (active). `Cc1cccc(C)c1NC(=O)Nc1ccccc1` was tested, and the growth was 77.6% (inactive). With `O=C(O)Cc1ccc(Cl)cc1` the growth was 106% (inactive). In the case of `COc1cc(C(=O)NC(=S)Nc2ccc3ccccc3c2)cc(OC)c1OC`, the growth is reported as 95.5% (inactive). With `COC(=O)Cc1cc(COC(C)=O)ccc1C` the growth was 108% (inactive). With `CCCCN(C=S)CCCC` the growth was 101% (inactive). In the case of `O=C(/C=C/C=C/c1ccccc1)c1ccco1`, the growth is reported as 29.3% (inactive). For `O=C(COc1cc(O)c2c(=O)cc(-c3ccccc3)oc2c1)Nc1ccccc1`, the growth was 103% (inactive). With `O=[N+]([O-])c1ccc(Oc2ccc(-c3ccccc3)cc2)cc1` the growth was 71.4% (inactive). `COC(c1ccccc1)(c1ccccc1)c1ccccc1` was tested, and the growth was 113% (inactive). `CCO/C=N/C1=C(C#N)C(c2ccc(Cl)cc2)c2c(c3ccccc3n(C)c2=O)O1` (stereo not given) was tested, and the growth was 54% (inactive). In the case of `COc1ccccc1N1C(=N)S/C(=C\c2ccc(OCc3ccccc3F)cc2)C1=O`, the growth is reported as 5.85% (active). For `Cc1nc([N+](=O)[O-])c(Sc2nncc(-c3ccccc3)n2)n1C`, the growth was 29.5% (inactive). `N#Cc1c(-c2ccccc2)nc(SCC(=O)Nc2nc(-c3ccc(Cl)cc3)cs2)[nH]c1=O` was tested, and the growth was 85.7% (inactive). With `NNC(=O)CNC(=O)Nc1n[nH]c(=S)s1` the growth was 111% (inactive). For `COc1cc2c3c(c1)nc(C)n3CCC2`, the growth was 99.6% (inactive). For `COc1cc(-c2cc(-c3ccc(Nc4ncnc5cc(Cl)ccc45)cc3)nc(N3CCCCC3)n2)cc(OC)c1OC`, the growth was 107% (inactive). In the case of `O=S(=O)(OCCO)c1ccccc1`, the growth is reported as 97% (inactive). For `COc1cc2nccc(Oc3ccc(NC(=O)C4(C(=O)Nc5ccc(F)cc5)CC4)cc3)c2cc1OC(=O)c1ccc(N)cc1`, the growth was 59.3% (inactive). With `COc1ccc(S(=O)(=O)N2CCOCC2)cc1NC(=O)c1[nH]c(C)c2c1CCCCC2=O` the growth was 105% (inactive) and 47.2% (inactive). In the case of `CC(=O)OCCO`, the growth is reported as 98.6% (inactive). `O=c1c2cc(-c3ccccc3)sc2nc2sc(-c3ccccc3)nn12` was tested, and the growth was 101% (inactive). In the case of `O=c1nc(-c2ccccc2)c2cc(-c3ccc(C(F)(F)F)nc3)ccc2[nH]1`, the growth is reported as 104% (inactive). With `COc1ccc(/C=C(\C(=O)NCc2cccnc2)S(=O)(=O)c2ccccc2)cc1OC` the growth was 1.86% (active). For `O=C(CC1Sc2ccccc2NC1=O)NNc1ccc(F)cc1` (stereo not given), the growth was 92.7% (inactive). `Cc1nc(NC(=O)COc2ccc(/C=C3\Cc4ccc(Cl)cc4C3=O)cc2)sc1C` was tested, and the growth was 112% (inactive). In the case of `Nc1ccc(-c2ccncc2)cc1NC(=O)N1CCCC1`, the growth is reported as 94.2% (inactive). In the case of `COc1cc(Nc2c(C#N)cnn3cc(-c4cnn(CC(C)(C)O)c4)cc23)ccc1Cl`, the growth is reported as 65.1% (inactive).
